According to PubChem BioAssay AID588591 (National Center for Advancing Translational Sciences (NCATS), 2011):
Hit rate of the full screen: of about 390,000 compounds, about 4,700 (1.2%) were called active. Roughly 4% stayed inconclusive and do not appear here. Calls follow the shape of the dose curve; as a rule, active = well fitted inhibition curve with a large enough effect; inconclusive = small, poorly fitted or top-dose-only effect, or another doubt; inactive = no such curve, though single readings can be large or run the other way. Shown is part of a subset that was picked to be rich in actives. Entries that show only a call come without a potency.

target: DNA polymerase eta (Homo sapiens) (UniProt Q9Y253); test: qHTS for Inhibitors of Polymerase Eta; conditions: recombinant Pol eta, fluorescent DNA replication assay; series mostly up to 114 µM
Summary of the method: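 Pol eta at 10 nM preincubated with compounds 15 min at room temperature; reaction started with fluorescent substrate (50 nM final) and read kinetically at 0 and 10 min.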
Potency is read from the fitted curve at half-maximal effect.

Chain of DNA polymerase eta (Homo sapiens) (Q9Y253 whole entry, looked up): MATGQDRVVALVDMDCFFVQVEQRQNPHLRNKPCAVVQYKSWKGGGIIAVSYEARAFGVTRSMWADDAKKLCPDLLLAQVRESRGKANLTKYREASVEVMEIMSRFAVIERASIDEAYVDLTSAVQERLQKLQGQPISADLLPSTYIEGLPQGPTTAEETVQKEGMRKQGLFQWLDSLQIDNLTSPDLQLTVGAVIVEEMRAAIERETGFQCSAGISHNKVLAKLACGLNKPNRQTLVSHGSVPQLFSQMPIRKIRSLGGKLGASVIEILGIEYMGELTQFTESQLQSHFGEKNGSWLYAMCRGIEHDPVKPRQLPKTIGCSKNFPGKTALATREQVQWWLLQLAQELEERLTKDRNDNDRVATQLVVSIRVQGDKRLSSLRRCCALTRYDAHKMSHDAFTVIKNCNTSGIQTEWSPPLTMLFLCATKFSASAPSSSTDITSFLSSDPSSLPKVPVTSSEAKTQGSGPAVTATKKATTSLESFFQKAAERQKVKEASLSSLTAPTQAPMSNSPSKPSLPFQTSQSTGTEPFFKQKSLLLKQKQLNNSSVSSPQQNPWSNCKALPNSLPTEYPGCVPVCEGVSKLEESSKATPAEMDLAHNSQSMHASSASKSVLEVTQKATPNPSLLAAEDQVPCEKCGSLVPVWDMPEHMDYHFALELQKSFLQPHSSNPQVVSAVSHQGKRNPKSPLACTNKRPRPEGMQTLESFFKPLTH

Structure (SMILES)	Potency
CCc1ccc2oc(-c3ccc(NC(=O)c4cc5ccccc5o4)cc3)nc2c1	inactive
CC1=C(C(=O)OCc2ccc(C)cc2)C(c2c(Cl)cccc2Cl)CC(=O)N1 (stereo not given)	inactive
COc1ccc(NC(=O)/C(C#N)=C\c2cc(OC)c(OCc3ccc(C(=O)O)cc3)cc2Br)cc1	50.1 µM (active)
O=C(Nc1nnc(S(=O)(=O)N2CCOCC2)s1)c1cccc(Br)c1	inactive
CCCS(=O)(=O)c1ncc(Cl)c(C(=O)Nc2scc(-c3ccccc3)c2C(=O)OCC)n1	inactive
O=C(Nc1ccc2nc(SCC(=O)N3CCCc4ccccc43)sc2c1)c1ccc(F)cc1	inactive
CC(N)=NCc1cccc(CN)c1	inactive
Fc1ccc(Nc2nc(SCc3ccccc3Cl)nc3ccccc23)cc1	inactive
Cc1ccc(C)c(NC(=O)CSC2=Nc3ccccc3N=C(c3ccc(F)cc3)C2)c1	inactive
CCOc1ccc(NC(=O)C(=O)NCCc2csc3nc(-c4ccccc4F)nn23)cc1	inactive
O=C1c2cccc3cccc(c23)N1CN1CCN(c2ccccn2)CC1	inactive
Cc1cccc2c1-c1sc(C(=O)Nc3ccc(F)cc3F)cc1CO2	inactive
Cc1cccc(Nc2nc(C)nc(N)c2S(=O)(=O)c2ccccc2)c1	inactive
CCc1ccc(NC(=O)CN2C(=O)CCSc3ccc(S(=O)(=O)N4CCCC4)cc32)cc1	inactive
O=C(Nc1ccc(OC(F)(F)F)cc1)C1CCCN(S(=O)(=O)c2ccc(Br)s2)C1 (stereo not given)	inactive
CCCn1c2ccccc2c2cnn(CC(=O)N(C)c3ccccc3CC)c(=O)c21	inactive
Cc1ccc(Cl)cc1NC(=O)Cc1ccc(-n2c(C)nc3cccnc32)cc1	inactive
Cc1cccc(C(=O)N2c3nc(-c4ccco4)nn3C3(CCCCC3)[C@@H]3CCCC[C@@H]32)c1	inactive
C[C@@H]1O[C@@H](OC[C@H]2O[C@@H](Oc3c(-c4ccc(O)cc4)oc4cc(O)cc(O)c4c3=O)[C@H](O)[C@@H](O)[C@@H]2O)[C@H](O)[C@H](O)[C@H]1O	inactive
Cn1c(SCC(=O)N2CCCc3ccccc32)ncc(C(=O)Nc2ccc(F)cc2)c1=O	inactive
COc1ccccc1C(=O)N/C(=C/c1ccco1)C(=O)Nc1ccc(C(=O)O)cc1	17.8 µM (active)
COc1ccc(NC(=O)CN2CCCN(Cc3ccccc3)S2(=O)=O)cc1	inactive

Structure (SMILES)	Potency
O=C(COC(=O)c1ccc(F)cc1F)Nc1ncccn1	22.4 µM (active)
COc1ccc(-c2c(C)c3ccc(O)c(CN4CCN(C)CC4)c3oc2=O)cc1OC	inactive
CCOCCc1c(O)nc(SCC(=O)NCc2ccco2)[nH]c1=O	15.8 µM (active)
Cc1ccc(NC(=O)Nc2sc3nc4n(c(=O)c3c2C)CCC(C)CC4)c(Cl)c1 (stereo not given)	inactive
O=C(COc1ccc2c(C(F)(F)F)cc(=O)oc2c1)Nc1ccc2c(c1)OCCO2	inactive
Cc1ccc(Oc2c(C(F)(F)F)oc3c(CN4CCCCC4)c(O)ccc3c2=O)cc1	inactive
CCC(=O)N1CCc2cc(S(=O)(=O)NCCC(=O)Nc3cccc(C)c3C)ccc21	inactive
COc1ccc(-c2ccnc(SCC(=O)N3CCOCC3)n2)cc1	inactive
CC(=O)c1cc(-c2ccccc2)[nH]c1N1CCCC1	inactive
COc1cc2c(=O)c(S(=O)(=O)c3ccc(C(C)C)cc3)cn(Cc3ccccc3C)c2cc1OC	inactive
Cc1cc(C)n2nc(SCC(=O)NC(=O)NCc3ccco3)nc2n1	inactive
CCOc1ccc(CNC(=O)CCc2c(C)nn(-c3ccc(N4CCCCC4)nn3)c2C)cc1	inactive
CCOc1ccccc1NC(=O)CCn1cnnn1	inactive
Cc1oc(-c2ccccc2)nc1Cn1c(SCc2cccc(C(F)(F)F)c2)nc2cccnc21	inactive
CCN(c1ccc(Cl)cc1)S(=O)(=O)c1nnc(NC(=O)c2ccco2)s1	39.8 µM (active)
COc1ccc(N(C)C(=O)C2CCN(S(=O)(=O)c3cc(Br)cc4c3N(C(C)=O)CC4)CC2)cc1	inactive
O=C(O)c1ccc(NS(=O)(=O)c2ccc3c(c2)C(=O)c2cc(S(=O)(=O)Nc4ccc(C(=O)O)cc4)ccc2-3)cc1	39.8 µM (active)
Cc1ccc(CN2CCc3nc(N4CCN(C)CC4)ncc3C2)cc1	inactive
O=C(Nc1ccc(F)cc1)c1cccnc1N1CCOCC1	inactive
CCC(=O)N1CCc2cc(Br)cc(S(=O)(=O)CCC(=O)N3CCN(c4ccc(F)cc4)CC3)c21	inactive
O=C(CC1C(=O)N(c2ccccc2)C(=O)N1CCc1cccs1)Nc1ccc(F)cc1 (stereo not given)	inactive
CC(=O)c1ccc(NC(=O)COc2ccccc2-c2nc(-c3ccccc3)no2)cc1	inactive

Structure (SMILES)	Potency
Cc1csc(SCC(=O)Nc2sccc2C#N)n1	79.4 µM (active)
O=C(COC(=O)c1ccc([N+](=O)[O-])o1)NC12CC3CC(CC(C3)C1)C2	79.4 µM (active)
O=C(c1cc2c(s1)CCC2)N1CCN(c2ccccc2)CC1	10 µM (active)
O=C(CCc1nc(CN2CCN(S(=O)(=O)c3ccc(F)cc3)CC2)no1)N1CCCCC1	inactive
CCCNC(=O)CCC(=O)N1Cc2ccccc2Oc2ncccc21	inactive
Cc1c(C)n(Cc2ccc(Cl)cc2)c2ccc(C(=O)N3CCN(c4ccccc4F)CC3)cc12	inactive
COc1ccccc1CNC(=O)C(=O)NCC(c1cccs1)S(=O)(=O)c1cccs1 (stereo not given)	inactive
COc1ccc(-c2nn(CC(=O)Nc3ccccc3F)c3c2cnc2ccc(F)cc23)cc1	inactive
COc1ccc(OC)c(NC(=O)c2ccc3c(c2)C(=O)N(c2ccc(OC(C)=O)cc2)C3=O)c1	inactive
O=C(CSCc1ccc([N+](=O)[O-])cc1)NCCSCc1ccccc1	inactive
CC1(C)N=C(SCc2ccccc2Cl)c2ccccc2N1	inactive
O=C(NCc1ccco1)c1sc2cccc(F)c2c1Cl	inactive
COCCN(CCOC)S(=O)(=O)c1ccc(C(=O)Nc2nc3c(s2)CCc2ccccc2-3)cc1	inactive
CCOC(=O)C1CCN(c2nc3c(S(=O)(=O)c4ccc(CC)cc4)nnn3c3ccc(Cl)cc23)CC1	inactive
Cc1c(Cl)cnc(NC(=O)COC(=O)C2CCCC2)c1Cl	35.5 µM (active)
O=C(CSc1nc2ccccc2c(=O)[nH]1)Nc1nc(-c2ccc(Br)cc2)cs1	5.01 µM (active)
CC(C)(C)OC(=O)N1CCC(c2c(C(=O)N3CCc4ccccc4C3)cnn2-c2ccc(F)cc2)CC1	inactive
Cc1ccc(Cc2cnc(N)s2)o1	79.4 µM (active)
CCOc1ccccc1CNCc1c(C(=O)O)c(C)n(Cc2ccc(C)cc2)c1C	inactive
COc1ccc(-c2cn3c(C)c(C(=O)Nc4cc(C)cc(C)c4)sc3n2)cc1	inactive
Oc1ccc(Cn2cc[nH]c2=S)cc1	inactive
